fixLJ activator – B. multivorans fixK reporter activation | B. multivorans fixK-promoter GFP reporter, 18 h; active compounds read high | z-score (test concentration not listed) | 0.3% of 29,000 active;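 active means replicate mean overnight rise in green fluorescent reporter signal, 3 or more SD over negative controls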
Each line names hits and unclear results; the compound was inactive in the other large screens. The entries come from a sample that favours hits as a whole.

COc1cccc(-n2c(/C=C\c3ccc(Cl)cc3)nc3ccccc3c2=O)c1	none
N#Cc1c(N)nc2c(c1-c1c(F)ccc(F)c1Cl)C1CCC(C2)N1 (stereo unspecified)	none
Cc1ccccc1-n1c(/C=C/c2ccc(N(C)C)cc2)nc2ccccc2c1=O	fixLJ activator 21
Cc1ccccc1-n1c(/C=C/c2c(C)[nH]c3ccccc23)nc2ccccc2c1=O	none
Cc1cc(CC(=O)N2CCCN(CC(=O)Nc3ccn(C)n3)CC2)on1	none

Assay outcomes deposited in PubChem by ICCB-Longwood Screening Facility, Harvard Medical School.
